# Data from PubChem BioAssay (Tox21).
# Records with an inconclusive call do not appear. Where a call stands in place of a potency, no number is given. A number with no mark means an inactive call. The source made the active and inactive calls. Unless noted, calls come from the whole dose curve; as a rule, active = well fitted curve in the direction sought with a large enough effect in the repeat runs; inconclusive = weak or mixed curves; inactive = no such curve, though single readings can be large; an effect the other way counts as inactive or inconclusive.
# Tests used:
# [1] = target: Retinoic acid receptor RXR-alpha (Homo sapiens) (UniProt P19793); test: qHTS assay to identify small molecule agonists of the RXR signaling pathway (AID 1159527; calls by dose curve; note: nearly all actives have a fitted effect of over 35% in size; note: potency is the fitted concentration of half-maximal effect); settings: HEK293T RXRa-UAS-bla, beta-lactamase ratio, 16 h; series mostly up to 76.8 µM
# Retinoic acid receptor RXR-alpha (Homo sapiens), sequence (P19793 whole entry, looked up): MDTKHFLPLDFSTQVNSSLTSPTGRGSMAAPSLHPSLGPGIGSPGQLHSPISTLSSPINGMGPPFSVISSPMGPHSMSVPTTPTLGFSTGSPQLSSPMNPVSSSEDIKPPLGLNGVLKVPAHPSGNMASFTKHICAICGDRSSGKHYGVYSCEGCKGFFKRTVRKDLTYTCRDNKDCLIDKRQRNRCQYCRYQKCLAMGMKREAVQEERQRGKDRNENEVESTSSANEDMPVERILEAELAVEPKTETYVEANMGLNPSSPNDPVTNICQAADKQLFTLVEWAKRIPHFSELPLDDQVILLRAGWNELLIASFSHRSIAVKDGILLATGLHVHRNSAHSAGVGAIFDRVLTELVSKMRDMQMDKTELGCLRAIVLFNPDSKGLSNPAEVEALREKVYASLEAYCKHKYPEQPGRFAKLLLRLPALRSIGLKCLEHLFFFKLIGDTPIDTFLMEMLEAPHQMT
# Procedure, shortened: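 Fluorescence ratio readout (460 vs 530 nm) from GeneBLAzer RXR-alpha HEK 293T cells after 16 hr compound treatment; cells seeded 5 hr beforehand in low-serum, charcoal-stripped medium.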
# [2] = qHTS assay to identify small molecule agonists of the RXR signaling pathway - cell viability counter screen (AID 1159529); settings: RXR-alpha-bla HEK293T viability, CellTiter-Glo, 16 h; series mostly up to 76.8 µM;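 note: HEK 293T cells carrying an RXR-alpha UAS beta-lactamase reporter; nearly all actives have a fitted effect of over 50% in size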
# Procedure, shortened: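 Viability read-out for the RXR-alpha agonist qHTS: luminescent CellTiter-Glo signal after 30 min at RT. HEK 293T bla reporter cells, 2% charcoal-stripped FBS, 16 hr compound incubation; tetraoctyl ammonium bromide as cytotoxic control.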
# [3] = qHTS assay to identify small molecule antagonists of the retinoid acid receptor (RAR) signaling pathway - cell viability counter screen (AID 1159551); settings: C3RL4 cells viability, ATP luminescence (CellTiter-Glo), 6 h; series mostly up to 92.4 µM; note: nearly all actives have a fitted effect of over 35% in size
# Procedure, shortened: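 Luminescent ATP quantitation (CellTiter-Glo) gave cell viability in C3RL4 cells exposed to test chemicals for 6 h at 37 C alongside 1 uM final retinol.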
# [4] = qHTS assay to identify small molecule antagonists of the retinoic acid receptor (RAR) signaling pathway (AID 1159552; note: nearly all actives have a fitted effect of over 50% in size); settings: C3RL4 RARE luciferase reporter, retinol-stimulated, 6 h; series mostly up to 92.4 µM
# Procedure, shortened: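 Using a RARE-driven luciferase construct in C3RL4 cells, retinol at 1 uM final provided the agonist stimulus while compounds were co-applied. After 6 hours at 37 C, luminescence was recorded to flag inhibitors of retinol signaling.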
# [5] = qHTS assay to identify small molecule agonists of the retinoic acid receptor (RAR) signaling pathway (AID 1159553); settings: C3RL4 RARE luciferase reporter, agonist, 6 h; series mostly up to 73.3 µM
# Procedure, shortened: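 Luminescence from a RARE-driven luciferase reporter in C3RL4 cells served as the read-out, measured after 30 min with detection reagent at room temperature. Compounds in DMSO were applied for 6 hr at 37 C following overnight seeding.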
# [6] = qHTS assay to identify small molecule antagonists of the estrogen related receptor signaling pathway with the pleiotropic PPARgamma coactivator (PGC) cell viability counter screen (AID 1224822;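 note: viability read after 17.5 h compound exposure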); settings: ERR/PGC reporter cell line viability counter screen; series mostly up to 46.1 µM
# Procedure, shortened: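 Cells: PGC/ERR, 2,000/well, 1536-well format. Pre-incubation 6 h, 37 C/5% CO2. Compound exposure 17.5 h, 37 C. Detection: CellTiter-Fluor, 30 min, fluorescence.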
# [7] = qHTS assay to identify small molecule antagonists of the estrogen related receptor (ERR) signaling pathway (AID 1224819;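 note: luminescence from an ERR-driven luciferase reporter measured with One-Glo reagent; nearly all actives have a fitted effect of over 50% in size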); settings: ERR reporter cell line, luciferase inhibition; series mostly up to 46.1 µM
# Procedure, shortened: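 Seed ERR cells 2,000/well; rest 6 h at 37 C/5% CO2; pin compounds in DMSO; incubate 18 h at 37 C; add One-Glo; wait 30 min at room temperature; measure luminescence.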
# [8] = qHTS assay to identify small molecule agonists of the estrogen related receptor (ERR) signaling pathway (AID 1224820); settings: ERR reporter cell line, luciferase agonist mode; series mostly up to 46.1 µM
# Procedure, shortened: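 ERR reporter cells (NTP line) plated 2,000/well, incubated 6 h at 37 C/5% CO2, then pinned with compounds in DMSO and held 18 h at 37 C. One-Glo added; luminescence read after 30 min at room temperature.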
# [9] = test system: estrogen-related receptor alpha (ERRalpha) with PGC-1alpha coactivator, human; test: qHTS assay to identify small molecule antagonists of the estrogen related receptor signaling pathway with the pleiotropic PPARgamma coactivator (PGC) (AID 1224821; calls by dose curve;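 note: lower luminescence signal means antagonism of PGC/ERR signalling; nearly all actives have a fitted effect of over 50% in size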); settings: ERR/PGC reporter cell line, luciferase, antagonist mode; series mostly up to 46.1 µM
# Procedure, shortened: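 Cells engineered for PGC/ERR signalling (line from NTP) were plated 6 h at 37 C/5% CO2, then exposed to DMSO-dissolved compound for 18 h at 37 C. Luciferase activity was read by One-Glo luminescence after 30 min at room temperature.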
# [10] = qHTS assay to identify small molecule agonists of the estrogen related receptor signaling pathway with the pleiotropic PPARgamma coactivator (PGC) (AID 1224823); settings: ERR/PGC reporter cell line, luciferase agonist mode; series mostly up to 46.1 µM
# Procedure, shortened: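 PGC/ERR reporter cells were seeded, rested 6 h at 37 C/5% CO2, then exposed to compounds in DMSO by pin transfer for 18 h at 37 C. Luciferase activity was read as luminescence after One-Glo reagent and 30 min at room temperature.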
structure (smiles),measurement,setting,value
CC(CC=O)CCCC(C)(C)O (configuration not stated),Potency,[1],inactive
same,outcome,[2],inactive
same,outcome,[3],inactive
same,outcome,[4],inactive
CC(C)OC(=O)CCCCC(=O)OC(C)C,Potency,[1],inactive
same,outcome,[2],inactive
same,outcome,[3],inactive
same,outcome,[4],inactive
Cc1ccc2c(c1)OCC(=O)CO2,Potency,[1],inactive
same,outcome,[2],inactive
same,outcome,[3],inactive
same,outcome,[4],inactive
CCCCCCCCCC(C)=O,Potency,[1],inactive
same,outcome,[2],inactive
same,outcome,[3],inactive
same,outcome,[4],inactive
CC1(CO)CN(c2ccccc2)NC1=O (configuration not stated),Potency,[1],inactive
same,outcome,[2],inactive
same,outcome,[3],inactive
same,outcome,[4],inactive
same,Potency,[5],inactive
CC1=C(C(=O)O)N2C(=O)[C@@H](NC(=O)[C@H](N)c3ccc(O)cc3)[C@H]2SC1,Potency,[1],inactive
same,outcome,[2],inactive
same,outcome,[3],inactive
same,outcome,[4],inactive
same,Potency,[5],inactive
CC1COc2ccccc2N1 (configuration not stated),Potency,[1],inactive
same,outcome,[2],inactive
same,outcome,[3],inactive
same,outcome,[4],inactive
Cc1cccc2nccnc12,Potency,[1],inactive
same,outcome,[2],inactive
same,outcome,[3],inactive
same,outcome,[4],inactive
COc1ccc2nc(SCc3ncc(C)c(OC)c3C)[nH]c2c1,Potency,[1],inactive
same,outcome,[2],inactive
same,outcome,[3],inactive
same,outcome,[4],inactive
CC(C)CC(C)CC(C)CC(C)COC(=O)c1ccccc1C(=O)OCC(C)CC(C)CC(C)CC(C)C (configuration not stated),Potency,[1],inactive
same,outcome,[2],inactive
same,outcome,[3],inactive
same,outcome,[4],inactive
CCC(C)(CCC(C)C)C(=O)O (configuration not stated),Potency,[1],inactive
same,outcome,[2],inactive
same,outcome,[3],inactive
same,outcome,[4],inactive
C[C@@H]1O[C@@H](O[C@@H]2[C@@H](O)[C@H](OCCc3ccc(O)c(O)c3)O[C@H](CO[C@@H]3O[C@H](CO)[C@@H](O)[C@H](O)[C@H]3O)[C@H]2OC(=O)/C=C/c2ccc(O)c(O)c2)[C@H](O)[C@H](O)[C@H]1O,Potency,[1],inactive
same,outcome,[2],inactive
same,outcome,[3],inactive
same,outcome,[4],inactive
same,Potency,[5],inactive
Nc1ncnc(Nc2ccccc2)n1,Potency,[1],inactive
same,outcome,[2],inactive
same,outcome,[3],inactive
same,outcome,[4],inactive
O=C(O)c1cc(Br)c(O)c(Br)c1,Potency,[1],inactive
same,outcome,[2],inactive
same,outcome,[3],inactive
same,outcome,[4],inactive
O=C(c1ccc(O)cc1)c1ccc(O)c(O)c1O,Potency,[1],inactive
same,outcome,[2],inactive
same,outcome,[3],inactive
same,outcome,[4],inactive
NS(=O)(=O)c1cc2c(cc1Cl)CN(C1CCCCC1)C2=O,Potency,[1],inactive
same,outcome,[2],inactive
same,outcome,[3],inactive
same,outcome,[4],inactive
CC(C)(C)OC(=O)c1ccc(O)cc1,Potency,[1],inactive
same,outcome,[2],inactive
same,outcome,[3],inactive
same,outcome,[4],inactive
Cc1cc2cc3c(C)cc(=O)oc3c(C)c2o1,Potency,[1],inactive
same,outcome,[2],inactive
same,outcome,[3],inactive
same,outcome,[4],inactive
NNc1nnc(NN)c2ccccc12,Potency,[1],inactive
same,outcome,[2],inactive
same,outcome,[3],inactive
same,outcome,[4],inactive
Cc1cc(NC(=O)C2=C(O)c3ccccc3S(=O)(=O)N2C)no1,Potency,[1],inactive
same,outcome,[2],inactive
same,outcome,[3],inactive
same,outcome,[4],inactive
same,Potency,[5],inactive
O=C(O)c1ccc(Cl)cc1Cl,Potency,[1],inactive
same,outcome,[2],inactive
same,outcome,[3],inactive
same,outcome,[4],inactive
O=C(/N=N/C(=O)OCc1ccccc1)OCc1ccccc1,Potency,[1],inactive
same,outcome,[2],inactive
same,outcome,[3],inactive
same,outcome,[4],inactive
CC(C)C(=O)OCc1cccc(OC(=O)[C@@H]2N3C(=O)[C@@H](NC(=O)Cc4ccccc4)[C@H]3SC2(C)C)c1,Potency,[1],inactive
same,outcome,[2],inactive
same,outcome,[3],inactive
same,outcome,[4],inactive
NCCN1CCOCC1,Potency,[1],inactive
same,outcome,[2],inactive
same,outcome,[3],inactive
same,outcome,[4],inactive
same,Potency,[5],inactive
COc1ccc(OC)c(Cl)c1,Potency,[1],inactive
same,outcome,[2],inactive
same,outcome,[3],inactive
same,outcome,[4],inactive
OC[C@H](Cc1cccc(O)c1)[C@H](CO)Cc1cccc(O)c1,Potency,[1],inactive
same,outcome,[2],inactive
same,outcome,[3],inactive
same,outcome,[4],inactive
CCOCCOCCOCC,Potency,[1],inactive
same,outcome,[2],inactive
same,outcome,[3],inactive
same,outcome,[4],inactive
COC(=O)C1CC(=O)C(C(=O)OC)CC1=O (configuration not stated),activation,[1],10.5% [at 6.98 µM]
same,"activity change, negative = cytotoxicity",[2],8.97% [at 6.97 µM]
same,"activity change, negative = cytotoxicity",[3],3.23% [at 8.39 µM]
same,"activity, negative = inhibition",[4],-2.77% [at 8.39 µM]
CCCCCCN,Potency,[1],inactive
same,outcome,[2],inactive
same,outcome,[3],inactive
same,outcome,[4],inactive
Cc1ccccc1C(=O)Nc1ccc(C(=O)N2CCCC(N(C)C)c3ccccc32)cc1 (configuration not stated),Potency,[1],inactive
same,outcome,[2],inactive
same,outcome,[3],inactive
same,Potency,[5],inactive
CCCCNc1ccc(C(=O)OCCN(C)C)cc1,Potency,[1],inactive
same,outcome,[2],inactive
same,outcome,[3],inactive
same,outcome,[4],inactive
same,outcome,[6],inactive
CCCC/C=C/C=C\C=O,Potency,[1],inactive
same,outcome,[2],inactive
same,outcome,[3],inactive
same,Potency,[5],inactive
CC(CN)CC(C)(C)CCN (configuration not stated),Potency,[1],inactive
same,outcome,[2],inactive
same,outcome,[3],inactive
same,outcome,[4],inactive
same,Potency,[5],inactive
BrCc1cccc(Oc2ccccc2)c1,Potency,[1],inactive
same,outcome,[2],inactive
same,outcome,[3],inactive
same,outcome,[4],inactive
same,Potency,[5],inactive
COc1ccc2c(c1OC)C(=O)O[C@@H]2[C@H]1c2c(cc3c(c2OC)OCO3)CCN1C,Potency,[1],inactive
same,outcome,[2],inactive
same,outcome,[3],inactive
same,outcome,[4],inactive
same,outcome,[7],inactive
same,outcome,[8],inactive
same,outcome,[9],inactive
same,outcome,[10],inactive
CC(COC(C)(C)C)OCCCO (configuration not stated),Potency,[1],11 µM (active)
same,outcome,[2],inactive
same,outcome,[3],inactive
same,outcome,[4],inactive
same,Potency,[5],inactive
